According to article PMC5540273 (PLoS ONE, 2017):

Columns and labels:
Settings in all cases: concentration: 1 μM,replicates: in singlicate; n = 1
[1] = system: NEK11
[2] = system: NEK1
[3] = system: NEK2
[4] = system: NEK3
[5] = system: NEK4
[6] = system: NEK5
[7] = system: NEK6
[8] = system: NEK7
[9] = system: NEK9
[10] = system: T1, NIK
T1 construct: gene MAP3K14

[11] = system: T2, NIM1
T2 construct: gene MGC42105

[12] = system: NLK
[13] = system: T3, OSR1
T3 construct: gene OXSR1

[14] = system: PAK1
[15] = system: PAK2
[16] = system: PAK3
[17] = system: PAK4
[18] = system: PAK6
[19] = system: PAK7
[20] = system: T4, PCTK1
T4 construct: gene CDK16
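Further: KINOMEscan kinase panel screen.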

SMILES | %Inh [1] [%] | %Inh [2] [%] | %Inh [3] [%] | %Inh [4] [%] | %Inh [5] [%] | %Inh [6] [%] | %Inh [7] [%] | %Inh [8] [%] | %Inh [9] [%] | %Inh [10] [%] | %Inh [11] [%] | %Inh [12] [%] | %Inh [13] [%] | %Inh [14] [%] | %Inh [15] [%] | %Inh [16] [%] | %Inh [17] [%] | %Inh [18] [%] | %Inh [19] [%] | %Inh [20] [%]
COc1cc(Nc2nccc(N3CCC(NC(=O)c4cccc(C#N)c4)C3)n2)cc(OC)c1OC (centres unmarked) [GSK1379751] | 0 | 33 | 13 | 34 | 2 | 97.1 | 33 | 11 | 0 | 27 | 16 | 7 | 2 | 2 | 0 | 0 | 0 | 0 | 1 | 0
CCNCC(Cc1ccccc1)NC(=O)c1cc(Br)c(-c2ccnc3[nH]ccc23)s1.Cl.Cl (centres unmarked) [GSK1383280] | 0 | 79 | 18 | 17 | 0 | 79 | 0 | 0 | 10 | 0 | 20 | 0 | 8 | 26 | 40 | 62 | 44 | 60 | 78 | 0
O=C(Nc1cccc(Oc2ccc3nccn3n2)c1)Nc1cccc(C(F)(F)F)c1 | 0 | 0 | 8 | 7 | 0 | 0 | 0 | 0 | 0 | 27 | 14 | 19 | 0 | 0 | 0 | 0 | 0 | 5 | 0 | 0
CCCC(=O)Nc1n[nH]c2ncccc12 [SB-601436] | 4 | 0 | 0 | 0 | 0 | 0 | 0 | 13 | 0 | 10 | 0 | 0 | 0 | 0 | 17 | 0 | 0 | 0 | 0 | 0
COc1cccc(OC)c1C(=O)Nc1cccc(-c2nn3ccccc3c2-c2ccnc(Nc3cccc(F)c3)n2)c1 [GSK361065] | 0 | 0 | 4 | 7 | 0 | 10 | 17 | 0 | 0 | 0 | 0 | 90 | 0 | 6 | 10 | 0 | 10 | 24 | 0 | 0
C[C@@H](Oc1cc(-n2cnc3cc(-c4cnn(C)c4)ccc32)sc1C(N)=O)c1ccccc1Cl [GSK580432] | 0 | 88 | 99.2 | 0 | 0 | 99.7 | 41 | 71 | 81 | 7 | 64 | 0 | 12 | 0 | 13 | 63 | 0 | 2 | 0 | 0
CN(c1ccccc1CNc1nc(Nc2ccc3c(c2)CC(=O)N3)ncc1C(F)(F)F)S(C)(=O)=O | 0 | 0 | 0 | 32 | 0 | 0 | 26 | 64 | 53 | 0 | 0 | 0 | 0 | 0 | 0 | 68 | 2 | 0 | 11 | 28
O=C(Nc1ccc(Oc2ccc3nc(NC(=O)C4CC4)cn3n2)c(F)c1)c1cccn(-c2ccccc2)c1=O | 0 | 0 | 0 | 8 | 0 | 54 | 6 | 0 | 0 | 0 | 0 | 0 | 0 | 0 | 0 | 0 | 0 | 0 | 0 | 0
CS(=O)(=O)c1cccc(CNc2nc(Nc3ccc4c(c3)[C@@H]3C[C@@H]4CNC3=O)ncc2C(F)(F)F)c1 | 0 | 0 | 0 | 23 | 1 | 0 | 19 | 12 | 2 | 26 | 0 | 0 | 48 | 5 | 12 | 0 | 0 | 18 | 20 | 0
CC(=O)c1c(-c2ccncc2)[nH]c(-c2ccncc2)c1C [GW493036] | 0 | 0 | 0 | 47 | 4 | 19 | 0 | 0 | 27 | 28 | 8 | 18 | 3 | 15 | 19 | 20 | 0 | 2 | 0 | 4
